Source: PubChem BioAssay (Broad Institute)
LGR2 inh: inhibitors of bursicon-induced Drosophila LGR2 receptor cAMP signaling | HEK293 LGR2, CRE-luciferase, bursicon-stimulated, 4 h | inhibition, % at 9.99 µM | actives 0.35% (n = 380,000);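 active = drop in luminescence signal, shown as inhibition above about 50% in the replicate tests, limit read from the data, passing the limit was not always enough; inconclusive = probably only some replicates passing the limit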;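 also: agonist challenge used bursicon conditioned medium at about half maximal strength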
PGC1a acetyl inh: modulators of PGC1a acetylation. U2OS PGC1a acetylation, AlphaScreen anti-acetyl-lysine; with virally co-expressed GCN5 acetyltransferase. inhibition, % at 15.6 µM. actives 0.17% (n = 350,000). AID 651687;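 active = every replicate shows inhibition of at least 40%; inconclusive = mean inhibition at least 40% but some replicate below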;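 also: 0% = neutral control wells and 100% = positive control wells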
Ecoli rRNA inh: selective bacterial rRNA inhibition in E. coli. AID 720706. E. coli WT GFP vs humanized-ribosome RFP mutants, fluorescence, 24 h; active compounds read low; DMSO median 0, no signal -100. actives 1.6% (n = 350,000). GFP signal change (wild-type ribosome), % (no concentration beside the values);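 active = significant combined selectivity score with lowered wild-type GFP, culture density cut under 30%, mutant RFP and density less affected; inactive = any of these conditions unmet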
SIRT5 block: blocks human SIRT5 desuccinylation of peptide | Q9NXA8 | Purified SirT5, succinyl-peptide AMC, trypsin-coupled fluorescence | inhibition, % at 15 µM | actives 1.1% (n = 330,000) | AID 652115; in the data active = inhibition above about 15%; inconclusive = no clear call, values can overlap the other calls
Target sequence (Q9NXA8 whole entry, looked up): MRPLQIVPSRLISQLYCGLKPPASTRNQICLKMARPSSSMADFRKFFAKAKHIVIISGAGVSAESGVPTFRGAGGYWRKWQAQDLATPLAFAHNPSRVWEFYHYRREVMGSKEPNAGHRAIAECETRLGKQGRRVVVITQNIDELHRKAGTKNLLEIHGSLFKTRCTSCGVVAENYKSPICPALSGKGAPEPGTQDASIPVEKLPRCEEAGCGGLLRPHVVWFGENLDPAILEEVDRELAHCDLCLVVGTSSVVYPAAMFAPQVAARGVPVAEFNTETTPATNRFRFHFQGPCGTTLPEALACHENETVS
EWS-Fli block: EWS/Fli transcriptional activity inhibition. A673 NR0B1-luciferase reporter, viability-normalised. inhibition, % at 12.6 µM. actives 0.67% (n = 350,000);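 active = mean inhibition of at least 50% after viability correction, with every replicate also passing that limit; inconclusive = mean reaches 50% but only one of two replicates passes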;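 also: firefly luciferase signal divided by Alamar Blue viability fluorescence both relative to DMSO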
PAX8 inh HTS: PAX8 transcriptional activity inhibition; RMG-I TPO-luciferase reporter, SteadyGlo, 24 h; inhibition, % at 12.6 µM; actives 1.2% (n = 360,000); AID 652154;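 active = mean replicate inhibition at least 60% with every replicate also reaching 60%; inconclusive = only one of the two criteria is met; inactive = mean below 60% and not all replicates reaching 60%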;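 also: luciferase light reporting Pax8 driven TPO promoter activity; plate controls were median of neutral control wells for no effect and mitoxantrone controls for full effect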
Numbers without * were called inactive; ? = inconclusive; nt = not tested or not shown. Rows were chosen to be rich in hits. Some 3.4% of all compounds tested hit in one or more screens of this group.

SMILES	LGR2 inh	PGC1a acetyl inh	Ecoli rRNA inh	SIRT5 block	EWS-Fli block	PAX8 inh HTS
O=[N+]([O-])c1ccc(Sc2nnnn2-c2ccccc2)nc1	68*	nt	12	-2	19	78*
CCOC(=O)c1sc(Nc2nc(C)cc(C)n2)nc1C	5	nt	9	1	54*	33
CCC(=O)N1CC2(CN(Cc3ccncc3)C2)c2c(n(C)c3cc(OC)ccc23)[C@@H]1CO	-12	-3	1	-4	-13	7
CCOC(=O)c1ccc(NC2=CC(=O)CC(c3ccco3)C2)cc1 (stereo not drawn)	-1	7	-22*	nt	-2	-2
Cc1ccn2cc(-c3cccc(S(=O)(=O)N4CCCCC4)c3)nc2c1	-8	-1	-44*	1	nt	-33
COc1ccc2c3c([nH]c2c1)[C@H](CO)N(Cc1ccccn1)CC31CN(C(=O)c2ccccn2)C1	-6	-6	-3	-5	-9	8
CCOc1ccc(NC(=O)CN2C(=O)S/C(=C/c3cccn3C)C2=O)cc1	9	3	23	112*	3	0
COC(=O)c1c(N)sc(C(=O)NCCc2ccccc2)c1C	98*	22	-8	0	83*	65*
CC(C)=C(c1ccc(Cl)cc1)c1c(N)ncnc1N	3	3	-21*	nt	-3	9
CC1=C(/C=C/C(C)=N\NC(=O)c2ccncc2)C(C)(C)CCC1	-8	nt	8	4	17	-5
O=C1NC(Cc2ccc(Cl)cc2)COCc2cnnn2CCC1c1ccccc1 (stereo not drawn)	11	nt	-1	4	-1	4
CCCC#Cc1cnc2c(c1)C(=O)N([C@H](C)CO)C[C@H](C)[C@H](CN(C)C(=O)Nc1ccc(OC)cc1)O2	0	3	-1	2	-8	nt
Cc1ccc(S(=O)(=O)N(C)C[C@H]2OCCCC[C@@H](C)Oc3ccc(NS(=O)(=O)c4ccccc4)cc3C(=O)N([C@H](C)CO)C[C@@H]2C)cc1	-12	-5	0	7	-23	-13
Cc1noc(C)c1S(=O)(=O)Nc1ccc2c(c1)C(=O)N([C@@H](C)CO)C[C@@H](C)[C@@H](CN(C)Cc1ccc(C(F)(F)F)cc1)OCCCC[C@@H](C)O2	-10	15	-5	27*	nt	57
COc1ccc(-c2ccc(C3[C@H]4CNC[C@@H]3N4C(=O)Nc3ccc4c(c3)OCO4)cc2)cc1 (stereo partly drawn)	-17	nt	-6	2	nt	nt
CC(C)Nc1ccc(Nc2ccnc3cc4ccccc4cc23)cc1	74*	1	-61	0	36	97*
Cc1noc(C)c1NC(=O)N(C)C[C@H]1OCCCC[C@H](C)Oc2ccc(NC(=O)NC(C)C)cc2C(=O)N([C@@H](C)CO)C[C@@H]1C	8	-1	2	-9	-11	26
C[C@H]1CN([C@@H](C)CO)C(=O)Cc2cc(NC(=O)Nc3ccc(F)cc3)ccc2O[C@H]1CN(C)Cc1ccc(C(=O)Nc2ccccc2N)cc1	-31	-10	-56	nt	7	49
C=CCc1cc(OC)ccc1OCCN1CC(C)OC(C)C1 (stereo not drawn)	2	-6	-8	102*	7	-9
O=C(O)c1ccc(CNCc2cccc(Cl)c2)cc1	-1	4	12	21*	3	-5
O=S(=O)(NC1CCN(Cc2ccc(OCCO)cc2)CC1)c1cc(C(F)(F)F)ccc1Cl	nt	-7	nt	nt	-9	nt
N#C[C@@H]1[C@H](c2ccc(C#Cc3cccc(F)c3)cc2)[C@@H](CO)N1C(=O)C1CCC1	72*	-15	-55	3	15	23
O=C(C[C@H]1C[C@H]2c3cc(NC(=O)C4CCC4)ccc3O[C@H]2[C@@H](CO)O1)NCCN1CCCCC1	0	1	1	1	1	-3
C[C@H](CO)N1C[C@H](C)[C@@H](CN(C)Cc2ccc(Cl)c(Cl)c2)Oc2ccc(NC(=O)Nc3ccc4c(c3)OCO4)cc2C1=O	11	-4	-3	-2	-7	nt
O=C(NCc1cccs1)C1Cc2c(-c3ccc(Cl)cc3)ccnc2O1 (stereo not drawn)	nt	-101	-14	-7	70*	nt
SMILES	LGR2 inh	PGC1a acetyl inh	Ecoli rRNA inh	SIRT5 block	EWS-Fli block	PAX8 inh HTS
CN(C)C(=O)c1ccc(-c2ccc([C@H]3[C@H]4CN(C(=O)C5CCCC5)CC(=O)N4[C@H]3CO)cc2)cc1	-3	6	1	-6	7	-24
COc1ccccc1N1CCN(CC(=O)Nc2ccc3c(c2)OCCO3)CC1	8	nt	5	31*	1	14
Cc1nc2sc(-c3ccccc3)cc2c(=O)n1N	81*	1	15	2	69*	41
CN1C(=O)c2cc(NC(=O)c3cccc(Cl)c3)ccc2OC[C@@H]2O[C@H](CC(=O)NC3CCCCC3)CC[C@@H]21	2	4	-6	nt	15	76*
O=C(Nc1ncccc1Cl)c1cc2ccccc2o1	-87	11	0	20*	nt	-187
C[C@@H]1CCCCO[C@@H](CN(C)CC2CCCCC2)[C@@H](C)CN([C@@H](C)CO)C(=O)c2cc(NC(=O)Nc3cccc4ccccc34)ccc2O1	7	-19	-4	3	77*	-4
CCCNC(=O)N(C)C[C@H]1Oc2ncc(-c3ccccc3)cc2C(=O)N([C@H](C)CO)C[C@@H]1C	10	9	-3	-7	-3	nt
C[C@@H]1CN([C@H](C)CO)C(=O)c2cc(NS(=O)(=O)c3ccc(F)cc3)ccc2O[C@@H](C)CCCCO[C@@H]1CN(C)Cc1ccccc1	25	7	-9	12	29	106*
COc1cc(/C=C2\SC(=S)N(C(C(=O)O)c3ccccc3)C2=O)cc(OC)c1OC (stereo not drawn)	17	5	-26*	16*	-4	7
Cc1ccccc1CC1(CO)CCCN(Cc2nc(-c3cccs3)oc2C)C1 (stereo not drawn)	2	nt	-25*	0	-21	13
CCN(CC)Cc1c(O)ccc2c1O/C(=C\C=C\c1ccccc1)C2=O	6	24	16	2	77*	-19
CC1CCC(C(C)C)C(OC(=O)C[n+]2cccc(C(N)=O)c2)C1 (stereo not drawn)	nt	-5	nt	nt	nt	nt
Cc1ccc(C(=O)C2CCN(CC(=O)Nc3nc(C)cs3)CC2)cc1	1	-9	-22*	19*	6	nt
CCC(=O)NC(c1cccs1)c1cc([N+](=O)[O-])c2cccnc2c1O (stereo not drawn)	24	9	-7	24*	21	42
